Data published in the supplement of paper PMC3545927.
This is one part of the list. No count for the full screen is at hand.

Target: furin, P09958
Test: furin cleavage Z-score vs untreated control; higher = more cleavage, active = 3.5 or more, inactive = 1 or less, 8 variable residues between constant flanks
In short: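 The cleavage Z-score was derived for purified furin acting on 8-mer peptides held on magnetic beads and fused to a cDNA oligonucleotide. Digests lasted 7.5, 15 or 30 min at 1:10 enzyme:substrate in 50 mM HEPES pH 7.5 with CaCl2 and NaCl. Sequencing counts of released DNA, log-transformed against furin-free reactions, were lowess-adjusted and scaled by median absolute deviation.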

furin, P09958, sequence (P09958 whole entry): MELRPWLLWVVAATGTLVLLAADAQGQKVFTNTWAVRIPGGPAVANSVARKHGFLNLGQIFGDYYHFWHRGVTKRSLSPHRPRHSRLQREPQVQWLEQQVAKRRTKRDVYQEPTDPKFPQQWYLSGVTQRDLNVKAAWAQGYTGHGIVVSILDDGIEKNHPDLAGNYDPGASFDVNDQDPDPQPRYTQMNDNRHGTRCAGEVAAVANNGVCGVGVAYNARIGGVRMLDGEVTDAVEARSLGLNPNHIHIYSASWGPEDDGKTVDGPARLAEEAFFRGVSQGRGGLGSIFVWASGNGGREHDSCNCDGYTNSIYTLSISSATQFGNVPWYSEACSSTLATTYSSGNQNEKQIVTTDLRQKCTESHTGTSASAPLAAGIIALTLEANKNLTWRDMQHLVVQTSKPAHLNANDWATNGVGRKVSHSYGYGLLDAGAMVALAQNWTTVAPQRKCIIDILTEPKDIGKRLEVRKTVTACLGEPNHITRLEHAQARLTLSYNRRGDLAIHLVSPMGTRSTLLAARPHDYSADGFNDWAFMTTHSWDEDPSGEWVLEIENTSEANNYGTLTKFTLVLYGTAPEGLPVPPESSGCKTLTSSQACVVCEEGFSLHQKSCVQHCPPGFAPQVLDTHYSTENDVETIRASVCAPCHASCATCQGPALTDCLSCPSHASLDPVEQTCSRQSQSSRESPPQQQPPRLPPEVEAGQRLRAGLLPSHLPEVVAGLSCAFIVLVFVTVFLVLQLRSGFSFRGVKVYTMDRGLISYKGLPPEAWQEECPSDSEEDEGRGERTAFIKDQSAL

Sequence | furin cleavage Z-score (7.5 min) | furin cleavage Z-score (15 min) | furin cleavage Z-score (30 min)
CACYIKARAAAGNASASA [HC1518] | -1.15 (inactive) | -2.21 (inactive) | -1.87 (inactive)
CALETTMRSPAGNASASA [HC761] | -0.168 (inactive) | -1 (inactive) | -1.96 (inactive)
CACDECHSTDAGNASASA [HC818] | 0.0668 (inactive) | -0.316 (inactive) | -1.36 (inactive)
CAVVCCSMSSAGNASASA [HC2097] | -1.16 (inactive) | -0.774 (inactive) | -1.81 (inactive)
CASLDPTFTIAGNASASA [HC893] | -1.06 (inactive) | -1.75 (inactive) | -1.02 (inactive)
CAQLRRTTRSAGNASASA [FS-285] | 7.33 (active) | 6.26 (active) | 6.25 (active)
CASPARETRSAGNASASA [FS-627] | 5.25 (active) | 8.43 (active) | 6.33 (active)
CASPLRQNRSAGNASASA [FS-299] | 0.752 (inactive) | 0.557 (inactive) | 0.444 (inactive)
CAMDARTDRSAGNASASA [FS-1375] | 1.8 | -1.12 (inactive) | 0.78 (inactive)
CAEYVTSTWVAGNASASA [HC2169] | 0.357 (inactive) | 0.186 (inactive) | -1.53 (inactive)
CAAGAAIGSVAGNASASA [HC1078] | -1.21 (inactive) | 0.457 (inactive) | -0.822 (inactive)
CAEVVTSHWVAGNASASA [HC2215] | -1.58 (inactive) | -0.204 (inactive) | 0.171 (inactive)
CAAAGRRLARAGNASASA [HC1253] | 4.08 (active) | 4.81 (active) | 4.86 (active)
CAVRARLLARAGNASASA [HC1624] | -2.8 (inactive) | -0.431 (inactive) | -0.318 (inactive)
CADPTTPLARAGNASASA [HC1564] | -0.242 (inactive) | -3 (inactive) | -1.34 (inactive)
CAVDCCSMSYAGNASASA [HC2011] | 0.752 (inactive) | -0.617 (inactive) | 0.379 (inactive)
CAMHIRRKRIAGNASASA [FS-1235] | 8.17 (active) | 9.27 (active) | 7.92 (active)
CALAERRVRIAGNASASA [FS-265] | 0.222 (inactive) | 0.166 (inactive) | -2.18 (inactive)

Sequence | furin cleavage Z-score (7.5 min) | furin cleavage Z-score (15 min) | furin cleavage Z-score (30 min)
CALILRSKRYAGNASASA [FS-1024] | 9.69 (active) | 10.5 (active) | 10.3 (active)
CARCRRNKRIAGNASASA [FS-1649] | 4.5 (active) | 6.14 (active) | 4.22 (active)
CAFKNRSCRIAGNASASA [FS-768] | -0.201 (inactive) | 0.864 (inactive) | 0.865 (inactive)
CAARIRVKRYAGNASASA [FS-8] | 8.19 (active) | 7 (active) | 8.58 (active)
CADFDSVIDCAGNASASA [HC884] | -0.725 (inactive) | -1.64 (inactive) | -0.179 (inactive)
CAEVYCHRPSAGNASASA [HC2349] | -0.918 (inactive) | 0.00682 (inactive) | -0.904 (inactive)
CAAEECSQHLAGNASASA [HC1663] | 0.467 (inactive) | 0.000249 (inactive) | 1.4
CAAICRRKRYAGNASASA [FS-396] | 11.5 (active) | 13.2 (active) | 11.3 (active)
CAANVRRKRYAGNASASA [FS-643] | 12.5 (active) | 13.8 (active) | 11.3 (active)
CAFHIRRKRYAGNASASA [FS-651] | 11.7 (active) | 12.5 (active) | 10.9 (active)
CAFHIRRKRYAGNASASA [FU9] | 11 (active) | 12.5 (active) | 11.3 (active)
CANHVSPTHYAGNASASA [HC1124] | -0.962 (inactive) | 0.0646 (inactive) | -0.575 (inactive)
CANFISGIQYAGNASASA [HC1044] | -0.934 (inactive) | -0.739 (inactive) | -0.721 (inactive)
CALTHPVTKYAGNASASA [HC979] | -1.06 (inactive) | 1.08 | 1.75
CASRHRVTRYAGNASASA [FS-1489] | 9.37 (active) | 11.3 (active) | 10.7 (active)
CASRGENCGYAGNASASA [HC1505] | 1.28 | -1.03 (inactive) | -0.54 (inactive)
CAAICGKYLFAGNASASA [HC1630] | 1.25 | -1.22 (inactive) | -0.719 (inactive)
